Experimental data as given in PubChem BioAssay AID1159580 (chemical genetic matrix, 2015).
Values joined by “and” are separate entries in the source; they are usually repeats but may differ in a detail not shown here. Identical values can stand only once. Hit rate of the full screen: of about 5,500 compounds, about 2,000 (36%) were called active. Another 18% or so got no clear call; they are omitted. Rule as the data show it: active = normalized growth mostly below about 0.91 (no sharp cut-off); inconclusive = no clear call, values can overlap the other calls; inactive = mostly above about 0.92. This is one part of the list.

Assay: chemical genetic growth profiling, strain panel (AID 1159580);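 also: tested at 20 µM; growth read once vehicle control cultures reached saturation at 30 °C; 1 = growth at the plate median or of vehicle wells; lower values mean less growth of the strain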
Conditions: growth OD

Measured: normalized growth

CC1=C(/C=C/C(C)=C/C=C/C(C)=C\C(=O)O)C(C)(C)CCC1
inactive: S. cerevisiae deletion strains, locus YJR075W, strain HOC1, hits give low values 0.962 and 1.01 | S. cerevisiae deletion strains, locus YKL009W, strain mrt4, hits give low values 0.94 | S. cerevisiae deletion strains, locus YKL068W, hits give low values 1 | S. cerevisiae deletion strains, locus YKL085W, strain MDH1 (second series), hits give low values 0.941 | S. cerevisiae deletion strains, locus YKL085W, strain MDH1, hits give low values 0.941 | S. cerevisiae deletion strains, locus YKL160W, strain elf1, hits give low values 0.977 | S. cerevisiae deletion strains, locus YKL190W, strain CNB1, hits give low values 0.989 | S. cerevisiae deletion strains, locus YKR001C, strain vps1, hits give low values 0.942 | S. cerevisiae deletion strains, locus YKR026C, strain gcn3, hits give low values 0.982 | S. cerevisiae deletion strains, locus YKR091W, strain srl3, hits give low values 0.988 | S. cerevisiae deletion strains, locus YLL001W, strain dnm1, hits give low values 0.93 | S. cerevisiae deletion strains, locus YLL026W, hits give low values 0.966 | S. cerevisiae deletion strains, locus YLL041C, strain sdh2, hits give low values 0.99 | S. cerevisiae deletion strains, locus YLR027C, strain aat2, hits give low values 0.958 | S. cerevisiae deletion strains, locus YLR039C, strain RIC1, hits give low values 0.866 | S. cerevisiae deletion strains, locus YLR058C, strain SHM2, hits give low values 1 | S. cerevisiae deletion strains, locus YLR102C, strain apc9, hits give low values 1 | S. cerevisiae deletion strains, locus YLR113W, strain HOG1, hits give low values 1.08 | S. cerevisiae deletion strains, locus YLR221C, strain rsa3, hits give low values 1.02 | S. cerevisiae deletion strains, locus YLR258W, strain gsy2, hits give low values 0.992 | S. cerevisiae deletion strains, locus YLR262C, strain YPT6 (second series), hits give low values 0.925 | S. cerevisiae deletion strains, locus YLR262C, strain YPT6, hits give low values 0.875 | S. cerevisiae deletion strains, locus YLR268W, strain sec22, hits give low values 0.966 | S. cerevisiae deletion strains, locus YLR320W, strain mms22, hits give low values 0.993 | S. cerevisiae deletion strains, locus YLR330W, strain CHS5, hits give low values 1.01 | S. cerevisiae deletion strains, locus YLR342W, strain FKS1 (second series), hits give low values 0.952 | S. cerevisiae deletion strains, locus YLR342W, strain FKS1, hits give low values 0.953 | S. cerevisiae deletion strains, locus YLR357W, strain rsc2, hits give low values 0.982 | S. cerevisiae deletion strains, locus YLR370C, strain arc18, hits give low values 0.996 | S. cerevisiae deletion strains, locus YLR371W, strain rom2, hits give low values 1.01 | S. cerevisiae deletion strains, locus YLR384C, strain iki3, hits give low values 0.973 | S. cerevisiae deletion strains, locus YLR418C, strain cdc73, hits give low values 0.846 | S. cerevisiae deletion strains, locus YML016C, strain PPZ1, hits give low values 1 | S. cerevisiae deletion strains, locus YML032C, strain rad52, hits give low values 0.978 | S. cerevisiae deletion strains, locus YML120C, strain ndi1, hits give low values 0.977 | S. cerevisiae deletion strains, locus YML124C, strain tub3, hits give low values 0.998 | S. cerevisiae deletion strains, locus YMR058W, strain fet3, hits give low values 0.978 | S. cerevisiae deletion strains, locus YMR078C, strain ctf18, hits give low values 0.998 | S. cerevisiae deletion strains, locus YMR125W, strain sto1, hits give low values 1.01 | S. cerevisiae deletion strains, locus YMR129W, hits give low values 0.987 | S. cerevisiae deletion strains, locus YMR205C, strain PFK2, hits give low values 0.971 | S. cerevisiae deletion strains, locus YMR223W, strain ubp8, hits give low values 0.976 | S. cerevisiae deletion strains, locus YMR231W, strain pep5, hits give low values 0.98 | S. cerevisiae deletion strains, locus YMR263W, strain SAP30, hits give low values 0.956 | S. cerevisiae deletion strains, locus YMR307W, strain GAS1, hits give low values 0.909 and 1.05 | S. cerevisiae deletion strains, locus YNL067W, strain RPL9B, hits give low values 0.951 | S. cerevisiae deletion strains, locus YNL071W, strain lat1, hits give low values 0.994 | S. cerevisiae deletion strains, locus YNL128W, strain TEP1, hits give low values 0.985 | S. cerevisiae deletion strains, locus YNL153C, strain GIM3, hits give low values 0.933 | S. cerevisiae deletion strains, locus YNL175C, strain NOP13, hits give low values 1.02 | S. cerevisiae deletion strains, locus YNL183C, strain NPR1, hits give low values 0.952 | S. cerevisiae deletion strains, locus YNL197C, strain WHI3, hits give low values 1.03 | S. cerevisiae deletion strains, locus YNL209W, strain ssb2, hits give low values 0.988 | S. cerevisiae deletion strains, locus YNL224C, strain SQS1, hits give low values 1.01 | S. cerevisiae deletion strains, locus YNL233W, strain BNI4, hits give low values 0.947 | S. cerevisiae deletion strains, locus YNL248C, strain rpa49, hits give low values 1.02 | S. cerevisiae deletion strains, locus YNL250W, strain rad50, hits give low values 0.992 | S. cerevisiae deletion strains, locus YNL271C, strain bni1, hits give low values 0.994 | S. cerevisiae deletion strains, locus YNL298W, strain CLA4, hits give low values 0.979 | S. cerevisiae deletion strains, locus YNL307C, strain MCK1, hits give low values 0.931 | S. cerevisiae deletion strains, locus YNL322C, strain KRE1 (second series), hits give low values 0.986 | S. cerevisiae deletion strains, locus YNL322C, strain KRE1, hits give low values 0.997 and 1.03 | S. cerevisiae deletion strains, locus YNR049C, strain mso1, hits give low values 0.988 | S. cerevisiae deletion strains, locus YNR052C, strain pop2, hits give low values 1.01 | S. cerevisiae deletion strains, locus YOL006C, strain TOP1, hits give low values 0.909 | S. cerevisiae deletion strains, locus YOL012C, strain htz1 0.855 | S. cerevisiae deletion strains, locus YOL147C, strain pex11, hits give low values 0.995 | S. cerevisiae deletion strains, locus YOR001W, strain rrp6, hits give low values 0.965 | S. cerevisiae deletion strains, locus YOR061W, strain CKA2, hits give low values 1.01 | S. cerevisiae deletion strains, locus YOR069W, strain VPS5, hits give low values 1.01 | S. cerevisiae deletion strains, locus YOR070C, strain gyp1, hits give low values 0.996 | S. cerevisiae deletion strains, locus YOR080W, strain dia2, hits give low values 0.986 | S. cerevisiae deletion strains, locus YOR083W, strain WHI5 (second series), hits give low values 1.03 | S. cerevisiae deletion strains, locus YOR083W, strain WHI5, hits give low values 0.954 | S. cerevisiae deletion strains, locus YOR106W, strain vam3, hits give low values 0.927 | S. cerevisiae deletion strains, locus YOR136W, strain idh2, hits give low values 0.991 | S. cerevisiae deletion strains, locus YOR144C, strain elg1, hits give low values 1.01 | S. cerevisiae deletion strains, locus YOR184W, strain ser1, hits give low values 0.95 | S. cerevisiae deletion strains, locus YOR231W, strain MKK1, hits give low values 1.05 | S. cerevisiae deletion strains, locus YOR265W, strain rbl2, hits give low values 0.987 | S. cerevisiae deletion strains, locus YOR270C, strain vph1, hits give low values 0.835 | S. cerevisiae deletion strains, locus YOR290C, strain snf2, hits give low values 1.01 | S. cerevisiae deletion strains, locus YOR316C, strain cot1, hits give low values 1.01 | S. cerevisiae deletion strains, locus YPL051W, strain arl3, hits give low values 0.983 | S. cerevisiae deletion strains, locus YPL055C, strain LGE1, hits give low values 0.918 | S. cerevisiae deletion strains, locus YPL078C, strain atp4, hits give low values 0.947 | S. cerevisiae deletion strains, locus YPL106C, strain sse1, hits give low values 1.02 | S. cerevisiae deletion strains, locus YPL240C, strain hsp82, hits give low values 0.977 | S. cerevisiae deletion strains, locus YPL241C, strain CIN2, hits give low values 1.01 | S. cerevisiae deletion strains, locus YPL256C, strain CLN2, hits give low values 1.04 | S. cerevisiae deletion strains, locus YPR119W, strain clb2, hits give low values 1 | S. cerevisiae deletion strains, locus YPR141C, strain kar3, hits give low values 0.989 | S. cerevisiae deletion strains, locus YPR163C, strain tif3, hits give low values 1 | S. cerevisiae deletion strains, locus YPR167C, strain met16, hits give low values 1 | S. cerevisiae deletion strains, strain wtn01, hits give low values 0.956 | S. cerevisiae strains, strain wild type, hits give low values 0.975
